Results published in paper PMC5540273 (PLoS ONE, 2017).
“And” between values parts separate entries of the source, which are not always exact repeats. Equal values may be shown once.

test system: ERBB2; conditions: concentration: 1 μM, replicates: in singlicate; n = 1
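Further: KINOMEscan kinase panel screen.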

Row | Structure (SMILES) | %Inh [%]
1 | N#Cc1c(N2CCOCC2)sc(-c2ccn[nH]2)c1-c1ccc(Cl)cc1 | 0
2 | c1ccc(-c2cc(-c3c[nH]nc3-c3ccccn3)ccn2)cc1 [GW576604] | 0
3 | O=C(NCCCN1CCOCC1)c1cccc(Nc2nccc(Nc3ccc(Oc4ccccc4)cc3)n2)c1 [GW663929] | 38
4 | CCCCCc1nc2c(N)ncnc2n1CCCCC [SKF-97255] | 4
5 | Cc1c(Cn2c(C)nn3c(=O)cc(N4CCOC(C)C4)nc23)cccc1C(F)(F)F (stereo not shown) [GSK2344444] | 0
6 | O=C(NCCNc1ccnc(Nc2ccc(F)cc2)n1)c1cc2ccccc2s1 [GSK1379874] | 1
7 | CC(C)Oc1ccc2c(-c3ccnc(Nc4ccc(N5CCN(C)CC5)cc4)n3)cnn2n1 [GW696155] | 53
8 | COc1cc2c(cc1OCCN1CCN(C)CC1)ncc1c3ccc(C#N)cc3[nH]c21 | 43
9 | CC(=O)Nc1ccc(COc2ccc(Nc3ccnc4cc(-c5ccccn5)ccc34)cc2)cc1.Cl [GW440148] | 12
10 | CC(C)(C)n1cnc2c(N)ncnc21 [SKF-97359] | 37
11 | CN(C1=C(c2ccccc2)C(=O)NC1=O)c1ccccc1 [SB-334860] | 29
12 | Cl.Nc1ncnc2occ(-c3ccc(NC(=O)Nc4cc(C(F)(F)F)ccc4F)cc3)c12 [SB-707548] | 44
13 | NS(=O)(=O)c1cccc(-c2ccc3nccc(-c4cccc(S(N)(=O)=O)c4)c3c2)c1 [GW867253] | 11
14 | NS(=O)(=O)c1cccc(-c2ccc3ncc(N4CCOCC4)nc3c2)c1 [GSK1535721] | 32
15 | COc1ccc(CNC(=O)NC2CCN(c3ccnc(Nc4ccc(OC)cc4)n3)C2)cc1 (stereo not shown) [GSK1379727] | 39
16 | Cc1nnc(-c2ccc(C)c(-c3ccc(C(=O)Nc4ccc(NS(C)(=O)=O)cc4)cc3)c2)o1 [GW702865] | 33

Row | Structure (SMILES) | %Inh [%]
17 | Cc1nnc(-c2ccc3occ(-c4ccc(C(C)O)cc4)c3c2)o1 (stereo not shown) | 0
18 | [2H]C([2H])(c1cccc(C(F)(F)F)c1C)n1ccn2c(=O)nc(N3CCOCC3)cc12 [GSK2336394] | 20
19 | NCC(NC(=O)c1cc(-c2cn[nH]c2)c(-c2ccnc3[nH]ccc23)s1)c1ccccc1.O=C(O)C(F)(F)F.O=C(O)C(F)(F)F (stereo not shown) [GSK1325775] | 32
20 | O=C(NCCNc1ccnc(Nc2ccc(F)cc2)n1)Nc1ccccc1F [GSK1379880] | 9
21 | COc1ccc(S(=O)(=O)NC2CCN(c3cc(C)nc(Nc4cccc(C#N)c4)n3)CC2)cc1.O=C(O)C(F)(F)F [GSK1653539] | 0
22 | O=C1NC(=O)C(N2CCc3ccccc32)=C1c1cccc(Cl)c1 [SB-408010] | 0
23 | O=c1cc(N2CCOCC2)nc2n(Cc3cccc(Cl)c3Cl)c(C3CC3)nn12 [GSK2358994] | 0
24 | O=c1cc(N2CCOCC2)nc2n(Cc3cccc(F)c3)ccn12 [GSK2297430] | 0
25 | CSc1ccc(-c2cc3ncnc(SCC(=O)O)c3s2)cc1 | 22
26 | O=C(c1ccc(-c2cc(-c3c[nH]nc3-c3ccccn3)ccn2)cc1)N1CCOCC1 [GW812171] | 11
27 | COc1ccc(Nc2nccc(N3CCC(NC(=O)Nc4cc(C)ccc4C)C3)n2)cc1 (stereo not shown) [GSK1379741] | 6
28 | Fc1ccc(-c2nn3c(OCC(F)(F)F)cccc3c2-c2ccncc2)cc1 [GW514784] | 59
29 | N#Cc1ccc(-c2cc(-c3c[nH]nc3-c3ccccn3)ccn2)cc1 [GW693028] | 28
30 | COc1cc2ncn(-c3cc(OCc4sccc4Cl)c(C(N)=O)s3)c2cc1OC [GSK448459] | 44
31 | NS(=O)(=O)CCc1cccc(Nc2nccc(-c3c(-c4cccc(NC(=O)c5c(F)cccc5F)c4)nn4ccccc34)n2)c1 [GSK336735] | 98.7
32 | O=C(Nc1n[nH]c2cc(-c3cccc(F)c3)ccc12)C1CC1 [SB-735464] | 21

test system: ERBB3; conditions: concentration: 1 μM, replicates: in singlicate; 1 µM; n = 1

Row | Structure (SMILES) | %Inh
33 | NCCNS(=O)(=O)c1ccc(-c2ccnc3[nH]ccc23)cc1 [GSK977617] | 3% and 0%
34 | CC(C)(CN)c1nc(-c2ccc(Cl)c(O)c2)c(-c2ccncc2)[nH]1.O=C(O)C(F)(F)F [SB-477794] | 42% and 45%
35 | Cl.Cl.Cl.Fc1ccc(-c2ncn(C3CCNCC3)c2-c2ccnc(Nc3ccccc3)n2)cc1 [SB-238039] | 67% and 7%

same assay, conditions: concentration: 1 μM, replicates: in singlicate; n = 1

Row | Structure (SMILES) | %Inh [%]
36 | N#Cc1c(N2CCOCC2)sc(-c2ccn[nH]2)c1-c1ccc(Cl)cc1 | 22
37 | c1ccc(-c2cc(-c3c[nH]nc3-c3ccccn3)ccn2)cc1 [GW576604] | 16
38 | O=C(NCCCN1CCOCC1)c1cccc(Nc2nccc(Nc3ccc(Oc4ccccc4)cc3)n2)c1 [GW663929] | 99.3
39 | CCCCCc1nc2c(N)ncnc2n1CCCCC [SKF-97255] | 0
40 | Cc1c(Cn2c(C)nn3c(=O)cc(N4CCOC(C)C4)nc23)cccc1C(F)(F)F (stereo not shown) [GSK2344444] | 0
41 | O=C(NCCNc1ccnc(Nc2ccc(F)cc2)n1)c1cc2ccccc2s1 [GSK1379874] | 0
42 | CC(C)Oc1ccc2c(-c3ccnc(Nc4ccc(N5CCN(C)CC5)cc4)n3)cnn2n1 [GW696155] | 14
43 | COc1cc2c(cc1OCCN1CCN(C)CC1)ncc1c3ccc(C#N)cc3[nH]c21 | 4
44 | CC(=O)Nc1ccc(COc2ccc(Nc3ccnc4cc(-c5ccccn5)ccc34)cc2)cc1.Cl [GW440148] | 0
45 | CC(C)(C)n1cnc2c(N)ncnc21 [SKF-97359] | 17
46 | CN(C1=C(c2ccccc2)C(=O)NC1=O)c1ccccc1 [SB-334860] | 0
47 | Cl.Nc1ncnc2occ(-c3ccc(NC(=O)Nc4cc(C(F)(F)F)ccc4F)cc3)c12 [SB-707548] | 24
48 | NS(=O)(=O)c1cccc(-c2ccc3nccc(-c4cccc(S(N)(=O)=O)c4)c3c2)c1 [GW867253] | 0
49 | NS(=O)(=O)c1cccc(-c2ccc3ncc(N4CCOCC4)nc3c2)c1 [GSK1535721] | 11
50 | COc1ccc(CNC(=O)NC2CCN(c3ccnc(Nc4ccc(OC)cc4)n3)C2)cc1 (stereo not shown) [GSK1379727] | 10
51 | Cc1nnc(-c2ccc(C)c(-c3ccc(C(=O)Nc4ccc(NS(C)(=O)=O)cc4)cc3)c2)o1 [GW702865] | 20

Row | Structure (SMILES) | %Inh [%]
52 | Cc1nnc(-c2ccc3occ(-c4ccc(C(C)O)cc4)c3c2)o1 (stereo not shown) | 9
53 | [2H]C([2H])(c1cccc(C(F)(F)F)c1C)n1ccn2c(=O)nc(N3CCOCC3)cc12 [GSK2336394] | 0
54 | NCC(NC(=O)c1cc(-c2cn[nH]c2)c(-c2ccnc3[nH]ccc23)s1)c1ccccc1.O=C(O)C(F)(F)F.O=C(O)C(F)(F)F (stereo not shown) [GSK1325775] | 0
55 | O=C(NCCNc1ccnc(Nc2ccc(F)cc2)n1)Nc1ccccc1F [GSK1379880] | 0
56 | COc1ccc(S(=O)(=O)NC2CCN(c3cc(C)nc(Nc4cccc(C#N)c4)n3)CC2)cc1.O=C(O)C(F)(F)F [GSK1653539] | 0
57 | O=C1NC(=O)C(N2CCc3ccccc32)=C1c1cccc(Cl)c1 [SB-408010] | 0
58 | O=c1cc(N2CCOCC2)nc2n(Cc3cccc(Cl)c3Cl)c(C3CC3)nn12 [GSK2358994] | 9
59 | O=c1cc(N2CCOCC2)nc2n(Cc3cccc(F)c3)ccn12 [GSK2297430] | 0
60 | CSc1ccc(-c2cc3ncnc(SCC(=O)O)c3s2)cc1 | 7
61 | O=C(c1ccc(-c2cc(-c3c[nH]nc3-c3ccccn3)ccn2)cc1)N1CCOCC1 [GW812171] | 0
62 | COc1ccc(Nc2nccc(N3CCC(NC(=O)Nc4cc(C)ccc4C)C3)n2)cc1 (stereo not shown) [GSK1379741] | 0
63 | Fc1ccc(-c2nn3c(OCC(F)(F)F)cccc3c2-c2ccncc2)cc1 [GW514784] | 29
64 | N#Cc1ccc(-c2cc(-c3c[nH]nc3-c3ccccn3)ccn2)cc1 [GW693028] | 0
65 | COc1cc2ncn(-c3cc(OCc4sccc4Cl)c(C(N)=O)s3)c2cc1OC [GSK448459] | 0
66 | NS(=O)(=O)CCc1cccc(Nc2nccc(-c3c(-c4cccc(NC(=O)c5c(F)cccc5F)c4)nn4ccccc34)n2)c1 [GSK336735] | 94
67 | O=C(Nc1n[nH]c2cc(-c3cccc(F)c3)ccc12)C1CC1 [SB-735464] | 0
